Here are results for 37 compounds from PubChem BioAssay (Tox21).

Results filed as inconclusive are left out. Entries that show only a call come without a potency. More than one record can exist for a structure, and the calls need not agree. Active and inactive are the calls of the source. Unless noted, calls follow the shape of the full dose curve.

Thyrotropin receptor (Homo sapiens), sequence (P16473 whole entry, looked up): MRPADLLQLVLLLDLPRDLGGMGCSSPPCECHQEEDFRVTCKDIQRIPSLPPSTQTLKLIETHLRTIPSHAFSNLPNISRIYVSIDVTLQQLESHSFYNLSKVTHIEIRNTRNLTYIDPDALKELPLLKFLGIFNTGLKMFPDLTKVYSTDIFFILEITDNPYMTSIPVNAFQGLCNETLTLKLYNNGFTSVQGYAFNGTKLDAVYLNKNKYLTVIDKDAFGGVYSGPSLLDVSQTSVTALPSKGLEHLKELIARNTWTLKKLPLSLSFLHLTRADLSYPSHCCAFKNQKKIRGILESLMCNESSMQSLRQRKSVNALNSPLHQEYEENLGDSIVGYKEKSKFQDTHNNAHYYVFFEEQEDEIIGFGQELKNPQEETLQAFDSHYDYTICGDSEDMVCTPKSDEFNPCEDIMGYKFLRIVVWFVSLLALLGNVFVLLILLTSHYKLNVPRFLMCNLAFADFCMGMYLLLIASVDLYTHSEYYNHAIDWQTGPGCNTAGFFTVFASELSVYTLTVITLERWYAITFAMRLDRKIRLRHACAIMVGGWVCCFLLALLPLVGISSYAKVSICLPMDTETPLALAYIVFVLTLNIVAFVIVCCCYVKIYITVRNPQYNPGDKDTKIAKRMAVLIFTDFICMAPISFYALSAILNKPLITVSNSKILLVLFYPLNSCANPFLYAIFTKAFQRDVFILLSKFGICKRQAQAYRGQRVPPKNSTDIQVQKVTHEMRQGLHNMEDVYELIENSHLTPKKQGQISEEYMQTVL

One assay addresses Thyrotropin receptor (Homo sapiens) (UniProt P16473). The experiment in a line: qHTS assay to identify small molecule agonists of the thyroid stimulating hormone receptor (TSHR) signaling pathway (AID 1224843). Also: nearly all actives have a fitted effect of over 45% in size. Conditions: TSHR-HEK293 cells, cAMP HTRF, agonist mode, 30 min; series mostly up to 92.4 µM. The essentials:
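Compounds are titrated over 15 concentrations, in triplicate, onto TSHR-HEK293 cells seeded at 800/well. Plates sit 30 min at room temperature before cAMP-d2 and anti-cAMP cryptate are added; signal is read after a further hour.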
(In general: Quantitative high-throughput screening tests each substance at several concentrations.)
Consider `Cc1[nH]c(=O)n(C(C)(C)C)c(=O)c1Cl`, for which the Potency entry is “inactive”.
Still for that read-out and setting: then `BrCCBr`, with “inactive”.
Same read-out and setting: then `CCC[N+](=O)[O-]`, with “inactive”; and `CCC12COCN1COC2`, with “inactive”.
On the same count and under the same terms, then `Nc1ccc(Br)cc1`, with “inactive”.
Turning to `O=NN1CCCC1`, the Potency entry was “inactive”.
On to `C#CC(C)(C)NC(=O)c1cc(Cl)cc(Cl)c1`, for which the Potency result is “inactive”.
Same read-out and setting: then `O=[N+]([O-])c1ccc(Oc2ccc(Cl)cc2Cl)cc1`, with “inactive”.
On the same count and under the same terms, the value for `CCN(CC)CCO` was “inactive”; that for `C=CCO` was “inactive”; that for `CCCC1COC(Cn2cncn2)(c2ccc(Cl)cc2Cl)O1` (stereo unspecified) was “inactive”.
Still for that read-out and setting: the value for `C1CC2OC2CC1C1CO1` (stereo unspecified) was “inactive”; that for `O=Cc1cccc(Oc2ccccc2)c1` was “inactive”; that for `CCNc1nc(NC(C)C)nc(SC)n1` was “inactive”.

System in another assay: not listed separately
The experiment in a line: qHTS assay to identify small molecule agonists of the hypoxia (HIF-1) signaling pathway - cell viability counter screen (AID 1224844). Also: nearly all actives have a fitted effect of over 50% in size. Also: potency is read from the fitted curve at half-maximal effect. The conditions noted are these: HRE-bla ME-180 viability, CellTiter-Glo luminescence, 17 h; series mostly up to 76.8 µM. The essentials: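 Same wells as the HIF-1 reporter screen; ME-180 cells carrying HRE-bla, 17 hr treatment at 37C; CellTiter-Glo luminescence read after 30 min at room temperature.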
For `C=CC(N)=O`, the Potency entry was “inactive”.
Same read-out and setting: then `O=c1ccc(=O)[nH][nH]1`, with “inactive”; and `CN(C)[C@@H]1C(=O)C(C(N)=O)=C(O)[C@@]2(O)C(=O)C3=C(O)c4c(O)cccc4[C@@](C)(O)[C@H]3C[C@@H]12`, with “inactive”.
Same read-out and setting: the value for `O=[N+]([O-])c1ccccc1` was “inactive”.
On the same count and under the same terms, then `CC1C=[C-]C=C1.[C-]#[O+].[C-]#[O+].[C-]#[O+].[Mn]`, with “inactive”.
`CCCN(CCC)N=O`: the Potency result was “inactive”.
On the same count and under the same terms, the value for `C1CN2CCN1CC2` was “inactive”.
Same read-out and setting: then `[N-]=[N+]=[N-]`, with “inactive”; and `CC(Br)C(=O)O` (stereo unspecified), with “inactive”; and `CC(C)(Cl)Cl`, with “inactive”.
The same measure, in the same setting: the value for `CCNc1nc(NC(C)(C)C)nc(SC)n1` was “inactive”; that for `O=NN1CCCCCCC1` was “inactive”.
Turning to `CC(=O)C=C(C)C`, the Potency entry was “inactive”.
On the same count and under the same terms, then `OCCN(CCO)CCO`, with “inactive”.
On to `Nc1c(Cl)c(Cl)nc(C(=O)O)c1Cl`, for which the Potency result is “inactive”.
On the same count and under the same terms, the value for `ClCc1cccnc1` was “inactive”.
On the same count and under the same terms, then `Cc1[nH]c(=O)n(C(C)(C)C)c(=O)c1Cl`, with “inactive”; and `BrCCBr`, with “inactive”; and `CCC(C)(CC)c1cc(NC(=O)c2c(OC)cccc2OC)on1`, with “inactive”.
Take `CN(C)N=O`: the Potency entry is “inactive”.
As to `Cc1ccc(N)cc1N`, the Potency result was “inactive”.
Same read-out and setting: the value for `CCC[N+](=O)[O-]` was 4.81 µM (active) and inactive.
Same read-out and setting: then `CCC12COCN1COC2`, with “inactive”; and `CC(C)(C)OOC(=O)c1ccccc1`, with “inactive”.
The same measure, in the same setting: the value for `CCOP(OCC)OCC` was “inactive”; that for `Nc1ccc(Br)cc1` was “inactive”.
For the compound `CCOP(=S)(OCC)SCCSCC`, the Potency entry was “inactive”.
Regarding `O=NN1CCCC1`, the Potency is 11.5 µM (active) and inactive.
Still for that read-out and setting: the value for `C#CC(C)(C)NC(=O)c1cc(Cl)cc(Cl)c1` was “inactive”; that for `O=[N+]([O-])c1ccc(Oc2ccc(Cl)cc2Cl)cc1` was “inactive”.
As to `CCN(CC)CCO`, the Potency result was “inactive”.
On the same count and under the same terms, the value for `C=CCO` was “inactive”; that for `CCCC1COC(Cn2cncn2)(c2ccc(Cl)cc2Cl)O1` (stereo unspecified) was “inactive”; that for `C1CC2OC2CC1C1CO1` (stereo unspecified) was “inactive”.
On the same count and under the same terms, the value for `O=Cc1cccc(Oc2ccccc2)c1` was “inactive”; that for `CC(NC(C)(C)C)C(=O)c1cccc(Cl)c1` (stereo unspecified) was “inactive”; that for `CCNc1nc(NC(C)C)nc(SC)n1` was “inactive”.

System in the next assay: not listed separately
The assay can be described thus: qHTS assay to identify small molecule agonists of H2AX (AID 1224845; active = well fitted activation curve with a large enough effect in the signal ratio in the repeat runs, not every such curve was filed as active; the % refers to the signal ratio; also: potency is read from the fitted curve at half-maximal effect). Conditions: CHO-K1 phospho-H2AX Ser139 HTRF, 3 h; series mostly up to 154 µM. A digest of the protocol:
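Wild-type CHO-K1 cells plated overnight, then exposed 3 hr at 37C to compounds at 15 concentrations (0.76% DMSO). Lysed, then HTRF anti-pH2AX(S139)-cryptate/anti-H2AX-d2 detection after 24 hr at room temperature; emissions 665 and 620 nm.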
As for `C=CC(N)=O`, the Potency result is “inactive”.
The same measure, in the same setting: then `O=c1ccc(=O)[nH][nH]1`, with “inactive”.
Same read-out and setting: then `CN(C)[C@@H]1C(=O)C(C(N)=O)=C(O)[C@@]2(O)C(=O)C3=C(O)c4c(O)cccc4[C@@](C)(O)[C@H]3C[C@@H]12`, with “inactive”; and `O=[N+]([O-])c1ccccc1`, with “inactive”; and `CC1C=[C-]C=C1.[C-]#[O+].[C-]#[O+].[C-]#[O+].[Mn]`, with “inactive”.
The same measure, in the same setting: the value for `CCCN(CCC)N=O` was “inactive”.
As for `C1CN2CCN1CC2`, the Potency result is “inactive”.
On the same count and under the same terms, then `[N-]=[N+]=[N-]`, with “inactive”; and `CC(Br)C(=O)O` (stereo unspecified), with “inactive”; and `CC(C)(Cl)Cl`, with “inactive”.
Still for that read-out and setting: then `CCNc1nc(NC(C)(C)C)nc(SC)n1`, with “inactive”.
As to `O=NN1CCCCCCC1`, the Potency entry is “inactive”.
Same read-out and setting: the value for `CC(=O)C=C(C)C` was “inactive”; that for `OCCN(CCO)CCO` was “inactive”.
Same read-out and setting: the value for `Nc1c(Cl)c(Cl)nc(C(=O)O)c1Cl` was “inactive”.
For `ClCc1cccnc1`, the Potency result was “inactive”.
Take `Cc1[nH]c(=O)n(C(C)(C)C)c(=O)c1Cl`: the Potency result was “inactive”.
Still for that read-out and setting: then `BrCCBr`, with “inactive”; and `CCC(C)(CC)c1cc(NC(=O)c2c(OC)cccc2OC)on1`, with “inactive”; and `CN(C)N=O`, with “inactive”.
On the same count and under the same terms, the value for `CCC[N+](=O)[O-]` was 5.56 µM (active) and inactive.
Still for that read-out and setting: then `CCC12COCN1COC2`, with “inactive”.
With `CC(C)(C)OOC(=O)c1ccccc1`, the Potency result is “inactive”.
Same read-out and setting: the value for `CCOP(OCC)OCC` was “inactive”; that for `Nc1ccc(Br)cc1` was “inactive”.
Still for that read-out and setting: then `CCOP(=S)(OCC)SCCSCC`, with “inactive”; and `O=NN1CCCC1`, with 16.7 µM (active) and inactive.
The same measure, in the same setting: the value for `C#CC(C)(C)NC(=O)c1cc(Cl)cc(Cl)c1` was “inactive”.
`O=[N+]([O-])c1ccc(Oc2ccc(Cl)cc2Cl)cc1`: the Potency result was “inactive”.
Still for that read-out and setting: the value for `CCN(CC)CCO` was “inactive”.
Same read-out and setting: then `C=CCO`, with “inactive”; and `CCCC1COC(Cn2cncn2)(c2ccc(Cl)cc2Cl)O1` (stereo unspecified), with “inactive”.
Same read-out and setting: the value for `C1CC2OC2CC1C1CO1` (stereo unspecified) was “inactive”.
On to `O=Cc1cccc(Oc2ccccc2)c1`, for which the Potency entry is “inactive”.
Still for that read-out and setting: the value for `CC(NC(C)(C)C)C(=O)c1cccc(Cl)c1` (stereo unspecified) was “inactive”; that for `CCNc1nc(NC(C)C)nc(SC)n1` was “inactive”.

System in a further assay: not listed separately
The experiment in a line: qHTS assay to identify small molecule agonists of the hypoxia (HIF-1) signaling pathway (AID 1224846; active = well fitted activation curve with a large enough effect in the signal ratio in the repeat runs, not every such curve was filed as active; the % refers to the signal ratio). Conditions: HRE-bla ME-180 cells, beta-lactamase ratio, 17 h; series mostly up to 76.8 µM. A digest of the protocol:
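In ME-180 cells bearing an HRE-bla construct, 17 h treatment with DMSO-dissolved compounds at 37C was followed by CCF4-AM loading to quantify reporter induction.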
With `C1CN2CCN1CC2`, the result was inactive.
The same measure, in the same setting: the value for `[N-]=[N+]=[N-]` was “inactive”; that for `CCNc1nc(NC(C)(C)C)nc(SC)n1` was “inactive”.
As to `OCCN(CCO)CCO`, the outcome was inactive.
Still for that read-out and setting: then `Nc1c(Cl)c(Cl)nc(C(=O)O)c1Cl`, with “inactive”.
Take `ClCc1cccnc1`: the result was inactive.
Same read-out and setting: then `Cc1[nH]c(=O)n(C(C)(C)C)c(=O)c1Cl`, with “inactive”; and `CCC(C)(CC)c1cc(NC(=O)c2c(OC)cccc2OC)on1`, with “inactive”.
On the same count and under the same terms, then `CN(C)N=O`, with “inactive”.
The same measure, in the same setting: the value for `Cc1ccc(N)cc1N` was “inactive”; that for `CCC[N+](=O)[O-]` was “inactive”; that for `CC(C)(C)OOC(=O)c1ccccc1` was “inactive”.
As for `CCOP(OCC)OCC`, the outcome was inactive.
Still for that read-out and setting: the value for `Nc1ccc(Br)cc1` was “inactive”; that for `CCOP(=S)(OCC)SCCSCC` was “inactive”.
The same measure, in the same setting: the value for `C#CC(C)(C)NC(=O)c1cc(Cl)cc(Cl)c1` was “inactive”; that for `CCN(CC)CCO` was “inactive”; that for `O=Cc1cccc(Oc2ccccc2)c1` was “inactive”.
The same measure, in the same setting: the value for `CCNc1nc(NC(C)C)nc(SC)n1` was “inactive”.
